# HIF-2a inh = HIF-2a inhibition. 786-0 RCC cells HIF-2a reporter, luciferase luminescence, overnight. inhibition, % at 18.8 µM. AID 624352. hit rate 0.72% among 360,000;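 active = inhibition of the luminescence signal of 40% or more relative to plate controls, in a single-dose primary screen at 18.75 µM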
# TWEAK-Fn14 inh = TWEAK-Fn14 signaling inhibition; TWEAK-stimulated Fn14 reporter cells, luciferase luminescence, 8 h; inhibition, % at 10 µM; hit rate 2% among 360,000; AID 1159606; in the data active = inhibition above about 50%
# KKLEB cytotox = reduces viability of KKLEB cystic fibrosis airway cells. hit rate 0.36% among 360,000. activity change (cytotoxicity), % at 5 µM. KKLEB CF airway cells viability, ATPlite luminescence, overnight; active compounds read low; cells stimulated with P. aeruginosa culture filtrate;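 active = corrected activity change at or below -50% at 5 µM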
# CF NFkB block = inhibitors of cystic fibrosis induced NF-kB. inhibition, % at 5 µM. KKLEB NF-kB-GFP reporter, PAF-induced, GFP fluorescence overnight. hit rate 0.86% among 360,000;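 active = at least 50% inhibition at 5 µM, scaled per plate between neutral and stimulator controls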;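 also: PAF is a Pseudomonas aeruginosa culture filtrate used as stimulus; plate controls were PAF-stimulated DMSO wells for no effect and unstimulated DMSO wells for full effect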
# Peg3 promoter = Peg3 promoter activity inhibition | AID 588405 | inhibition, % at 20 µM | HeLa PEG-Prom luciferase reporter, luminescence, overnight | hit rate 1.7% among 360,000;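 active = inhibition of at least 50% at 20 µM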
# TROY signal inh = blocks TROY-dependent signaling in reporter cells; hit rate 0.98% among 360,000; inhibition, % at 10 µM; Q293 LMP1-TROYcd NF-kB luciferase reporter, 4 h;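 active = compounds whose plate-normalised and pattern-corrected inhibition of the luciferase reporter signal at the single screening dose is 50% or more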
# * = called active by the depositor; nt = no result shown. In the library only some 4% were active in any assay of this set; here they are far more common.
SMILES,HIF-2a inh,TWEAK-Fn14 inh,KKLEB cytotox,CF NFkB block,Peg3 promoter,TROY signal inh
Cc1cc(NC(=O)C(C)SCC(=O)N(C)Cc2ccccc2F)no1 (configuration not stated),14.2,1.6,-3.4,4.2,71.1*,-10.6
CC(=O)Nc1cc2nn(-c3ccccc3)nc2cc1Cl,-179.0,27.6,-1.7,-17.3,-209.6,-26.5
O=C(/C=C/c1cnc2ccccc2n1)NC12CC3CC(CC(C3)C1)C2,-63.7,72.7*,-10.0,4.4,-131.0,70.5*
Cc1ccc(NC(=O)CSc2nsc(SCC(=O)Nc3ccc(C)cc3C)c2C#N)c(C)c1,2.5,-44.8,-7.6,-2.1,76.8*,6.8
CCN(CC(=O)NCCc1ccc(S(N)(=O)=O)cc1)Cc1ccccc1,3.7,1.1,-1.0,9.7,19.3,0.0
CC(=O)c1c(C)[nH]c(C(=O)O)c1C,17.4,12.6,4.8,14.3,3.9,10.6
COC(=O)C1=C(C)N(Cc2ccco2)C(=O)/C1=C\c1ccc([N+](=O)[O-])cc1,22.3,-10.1,-6.2,-23.0,94.5*,12.6
COc1cc(C2CC(=O)Oc3cc(C)c(Br)c(C)c32)cc(OC)c1OC (configuration not stated),5.9,3.4,-4.3,7.6,-6.1,-0.8
CC1(c2ccc(NC(=O)c3ccccc3F)cc2)CC1(Cl)Cl (configuration not stated),-337.4,-63.4,-1.3,2.0,-285.2,0.8
CCCn1cnc2scc(-c3ccc(C)c(C)c3)c2c1=O,17.7,26.8,-7.3,20.1,22.1,12.9
O=C(N/N=C/c1sc(=O)n(Cc2ccc(Br)cc2)c1Cl)c1ccco1,34.0,26.4,-75.2*,64.5*,83.5*,-2.9
NC(Cc1ccc(C(F)(F)F)cc1)c1csc(Nc2cc(Oc3ccccc3)ncn2)n1 (configuration not stated),11.4,13.7,-93.8*,90.6*,105.6*,10.3
Cc1ccc2c(c1)Cc1nc3ccccc3nc1-2,-8.6,70.3*,-12.0,-91.2,-12.0,-36.2
CCN1CCc2c(sc(NC(=O)c3ccc(S(=O)(=O)N4CCCC4)cc3)c2C(=O)NC)C1,28.9,11.6,-2.7,4.5,65.0*,-10.2
COc1ccc(NC(=O)CN(C)C2=NS(=O)(=O)c3ccccc32)cc1Cl,-9.6,-6.0,-3.4,-1.3,9.6,4.5
Cc1cc(C(=O)Nc2ccc3c(c2)OCCO3)c(C)o1,-219.8,3.3,-4.4,-8.8,-208.8,-64.5
CCC[C@H](CN[C@@H](CNC)[C@H](C)O)NCCc1ccc(OC)cc1,7.6,-12.6,0.7,-7.4,-2.8,-1.2
O=C(O)c1cccc(NC(=O)c2cccc(NC(=O)C3CCCO3)c2)c1 (configuration not stated),46.6*,22.6,0.9,-20.3,47.6,-20.8
COc1ccc(C2c3c(-c4ccccc4O)n[nH]c3C(=O)N2CCc2ccc(OC)c(OC)c2)cc1 (configuration not stated),36.0,40.9,-10.6,6.7,26.2,18.2
CC(C)CN(C(=O)c1cccc(S(=O)(=O)N2CCN(C)CC2)c1)C1CCS(=O)(=O)C1 (configuration not stated),19.6,10.7,20.4,-25.9,16.9,2.1
Cc1ccc2nc3cc([N+](=O)[O-])cc([N+](=O)[O-])c3cc2c1,-130.5,87.5*,-39.4,68.1*,75.1*,51.6*
C(=N\Nc1nc2ccccc2[nH]1)/c1ccncc1,-194.0,43.5,9.8,17.1,-195.4,58.8*
Cc1cc(O)c(C(=O)/C=C/c2ccc(Cl)cc2)c(=O)o1,-97.2,14.0,7.8,-20.4,-119.2,-37.0
CC(C)c1nnc(NC(=O)c2sc3ccccc3c2Cl)s1,-227.7,-19.6,0.0,-22.9,-356.4,-25.5
Cc1ccccc1CN1CC2=C(CCN(Cc3ccccc3)C2=O)N2CCN=C12,16.5,24.9,-4.4,14.0,25.8,12.8
SMILES,HIF-2a inh,TWEAK-Fn14 inh,KKLEB cytotox,CF NFkB block,Peg3 promoter,TROY signal inh
c1ccc(-n2cnc3cc(NCc4cccs4)ccc32)cc1,-62.2,92.8*,-11.7,-8.2,-67.1,82.7*
COc1ccccc1OC(=O)CCN1c2ccccc2Sc2ccccc21,-6.8,-11.8,-3.5,-6.3,-21.8,-16.8
C=CCSc1nc(-c2ccccc2)c(C#N)c(=O)[nH]1,-5.7,2.5,9.7,-0.8,12.2,10.8
Cc1ccc(S(=O)(=O)N(C)C)cc1NC(=O)C(C)OC(=O)C1CCC1 (configuration not stated),-2.3,-11.8,5.5,23.2,8.7,-8.2
CCN(CC)CC(C)(C)C(=O)/C=C/c1ccc(/C=C/C(=O)C(C)(C)CN(CC)CC)cc1,91.3*,102.5*,-65.5*,91.6*,102.2*,44.4
C=CCOc1ccccc1CN(C(=O)CCl)c1ccc2c(c1)OCO2,-14.5,26.0,-84.7*,92.0*,-18.3,-1.9
CC(C)(c1cc(Br)c(O)c(Br)c1)c1cc(Br)c(O)c(Br)c1,6.5,-14.0,-6.9,10.4,11.1,48.0
O=C(c1ccc(S(=O)(=O)Cc2cc(F)ccc2F)c([N+](=O)[O-])c1)N1CCCCC1,8.0,62.0*,-24.1,47.0,20.1,12.0
CC(C)CC(N)c1csc(Nc2ccc(C(F)(F)F)cn2)n1 (configuration not stated),-11.5,2.0,-19.6,17.4,101.7*,2.6
O=C(c1cc(-c2ccccc2)n[nH]1)N1CCc2c([nH]c3ccccc23)C1c1ccccn1 (configuration not stated),9.8,59.2*,-15.2,24.7,47.5,41.4
Cc1ccc(C(=O)NCCN(C)C)c(C)c1,-1.9,-15.8,3.2,-8.2,15.1,-4.1
O=C(CCl)Nc1c(C(=O)Nc2ccc3c(c2)OCCO3)oc2ccccc12,-52.3,35.1,-31.4,19.8,98.3*,24.1
CNC(=O)C1CCN(S(=O)(=O)c2c(C)noc2/C=C/c2ccccc2F)CC1,-15.9,0.3,-6.8,-18.6,18.7,9.0
CCCCS(=O)(=O)N1CCCC(C(=O)Nc2ccc(Cl)cn2)C1 (configuration not stated),16.6,85.5*,3.5,-0.5,8.8,4.7
Fc1ccc2[nH]c3c(NCc4ccccc4)ncnc3c2c1,26.0,44.4,-5.9,-4.5,20.8,52.1*
Oc1ccc(Cl)cc1N=Cc1sc2ccccc2c1Cl,-14.1,26.4,11.1,-7.1,-10.5,21.4
Cc1noc(C)c1S(=O)(=O)NC(=O)C1(C)CCN1C(=O)Cc1ccc(Cl)cc1Cl (configuration not stated),-0.1,19.8,5.5,10.1,8.4,-0.7
COc1cccc(C(=O)NC2=NCCS2)c1,-61.6,48.1,-0.2,5.4,-108.1,-19.6
NC(=O)COC(=O)c1c2c(nc3ccccc13)CCCCC2,20.1,4.7,-4.4,0.5,3.7,54.8*
CCOC(=O)c1ccc(NS(C)(=O)=O)cc1,9.5,82.2*,0.5,2.9,10.7,nt
O=C(CCc1nc(-c2ccc(Cl)cc2)no1)NCc1ccccc1CN1CCOCC1,-1.5,0.0,-19.3,7.6,10.9,84.2*
CC1C(=O)N(Cc2cn(CCC3OCCCO3)nn2)CCS(=O)(=O)N1Cc1ccc(-c2ccc(Cl)c(Cl)c2)cc1 (configuration not stated),-32.9,71.0*,-14.5,22.3,35.1,44.9
COc1ccc(N(CC(=O)NCc2ccccc2Cl)S(=O)(=O)c2c(C)noc2C)cc1,11.8,0.5,-8.1,11.8,29.6,-17.6

# High-throughput results: PubChem, Sanford-Burnham Center for Chemical Genomics
